# According to PubChem BioAssay (EPA / NIEHS):
# Records with an inconclusive call do not appear. Activity calls are given as the source filed them. Rule for the calls, unless noted: active = hit-call score of the fitted dose curve at least 0.9, where 1 is the maximum; inconclusive = response in the unintended direction; inactive = score below 0.9.
# Tests used:
# [1] = biological target: human Peroxisome Proliferator-activated Receptor alpha (PPARa), PPARA (gene 5465) (UniProt Q07869); experiment: ATG_PPARa_TRANS: Attagene TRANS-FACTORIAL HepG2 Assay for human Peroxisome Proliferator-activated Receptor alpha (PPARa) (AID 2283001);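 for AC50: potency for gain of reporter signal over DMSO so agonist or activator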
# Sequence of human Peroxisome Proliferator-activated Receptor alpha (PPARa), PPARA (gene 5465) (Q07869 whole entry, looked up, the tested form may be a part): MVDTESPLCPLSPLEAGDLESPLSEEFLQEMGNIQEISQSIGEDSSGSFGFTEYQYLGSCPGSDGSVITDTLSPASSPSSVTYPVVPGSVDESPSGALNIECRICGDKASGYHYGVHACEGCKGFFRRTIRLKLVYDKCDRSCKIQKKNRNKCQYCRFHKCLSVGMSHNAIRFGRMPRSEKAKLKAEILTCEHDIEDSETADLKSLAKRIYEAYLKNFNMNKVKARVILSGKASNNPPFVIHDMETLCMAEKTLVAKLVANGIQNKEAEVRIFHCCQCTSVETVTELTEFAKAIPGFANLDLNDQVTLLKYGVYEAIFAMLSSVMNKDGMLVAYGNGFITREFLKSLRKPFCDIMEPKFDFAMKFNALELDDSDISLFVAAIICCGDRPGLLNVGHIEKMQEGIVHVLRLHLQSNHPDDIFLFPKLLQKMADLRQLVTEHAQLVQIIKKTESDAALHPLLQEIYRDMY
# Procedure, shortened: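 HepG2 cells transiently transfected with multiplexed GAL4-UAS reporters driven by exogenous chimeric NR-Gal4 proteins; reporter mRNA measured after 24 h dosing. Read-out by RT-PCR, 6-FAM labelling, HpaI digestion and capillary electrophoresis; gain of signal versus DMSO.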
# [2] = biological target: human Peroxisome Proliferator-activated Receptor delta (PPARd), PPARD (gene 5467) (UniProt Q03181); experiment: ATG_PPARd_TRANS: Attagene TRANS-FACTORIAL HepG2 Assay for human Peroxisome Proliferator-activated Receptor delta (PPARd) (AID 2283002)
# Sequence of human Peroxisome Proliferator-activated Receptor delta (PPARd), PPARD (gene 5467) (Q03181 whole entry, looked up, the tested form may be a part): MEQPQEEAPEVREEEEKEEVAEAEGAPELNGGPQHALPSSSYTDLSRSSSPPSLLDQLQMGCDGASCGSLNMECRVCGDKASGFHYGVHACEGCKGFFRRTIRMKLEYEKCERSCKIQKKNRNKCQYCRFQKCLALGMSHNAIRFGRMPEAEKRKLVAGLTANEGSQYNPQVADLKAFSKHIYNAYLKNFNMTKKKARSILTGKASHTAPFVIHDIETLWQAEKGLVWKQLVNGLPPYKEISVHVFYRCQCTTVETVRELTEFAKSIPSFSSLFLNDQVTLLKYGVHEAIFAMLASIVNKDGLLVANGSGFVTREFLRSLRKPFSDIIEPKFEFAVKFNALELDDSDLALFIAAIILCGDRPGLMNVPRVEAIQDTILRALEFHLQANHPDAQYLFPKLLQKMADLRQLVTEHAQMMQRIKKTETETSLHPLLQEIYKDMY
# Procedure, shortened: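 Fluorescence from capillary electrophoresis of labelled RT-PCR reporter fragments gives the signal; DMSO sets baseline. Cells: HepG2 transiently carrying GAL4-UAS reporter units plus chimeric nuclear receptor-Gal4 proteins, exposed to chemicals for 24 h.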
# [3] = biological target: Peroxisome proliferator-activated receptor gamma (Homo sapiens) (UniProt P37231); experiment: ATG_PPARg_TRANS: Attagene TRANS-FACTORIAL HepG2 Assay for human Peroxisome Proliferator-activated Receptor-gamma (PPARg) (AID 2283007)
# Sequence of Peroxisome proliferator-activated receptor gamma (Homo sapiens) (P37231 whole entry, looked up, the tested form may be a part): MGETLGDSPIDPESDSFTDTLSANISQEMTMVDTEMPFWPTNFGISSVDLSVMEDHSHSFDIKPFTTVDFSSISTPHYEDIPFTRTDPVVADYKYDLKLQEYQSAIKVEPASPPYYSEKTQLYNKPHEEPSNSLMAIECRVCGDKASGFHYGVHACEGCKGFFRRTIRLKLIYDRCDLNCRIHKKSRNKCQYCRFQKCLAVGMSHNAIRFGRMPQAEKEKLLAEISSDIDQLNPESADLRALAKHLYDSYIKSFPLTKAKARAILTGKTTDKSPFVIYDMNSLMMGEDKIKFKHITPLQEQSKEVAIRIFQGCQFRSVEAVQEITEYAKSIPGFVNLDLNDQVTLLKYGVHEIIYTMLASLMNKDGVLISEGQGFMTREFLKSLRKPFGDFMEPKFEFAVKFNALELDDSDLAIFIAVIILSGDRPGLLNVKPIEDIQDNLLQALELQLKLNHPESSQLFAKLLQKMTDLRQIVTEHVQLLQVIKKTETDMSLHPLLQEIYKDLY
# Procedure, shortened: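 Gain-of-signal endpoint relative to DMSO, derived from reporter mRNA levels quantified by RT-PCR and capillary electrophoresis. Cells were HepG2 transiently expressing a chimeric NR-Gal4 construct with GAL4-UAS reporters, exposed to chemicals for 24 h.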
# [4] = biological target: Nuclear receptor subfamily 1 group I member 2 (Homo sapiens) (UniProt O75469); experiment: ATG_PXR_TRANS: Attagene TRANS-FACTORIAL HepG2 Assay for human Pregnane X Receptor (PXR) (AID 2283008)
# Sequence of Nuclear receptor subfamily 1 group I member 2 (Homo sapiens) (O75469 whole entry, looked up, the tested form may be a part): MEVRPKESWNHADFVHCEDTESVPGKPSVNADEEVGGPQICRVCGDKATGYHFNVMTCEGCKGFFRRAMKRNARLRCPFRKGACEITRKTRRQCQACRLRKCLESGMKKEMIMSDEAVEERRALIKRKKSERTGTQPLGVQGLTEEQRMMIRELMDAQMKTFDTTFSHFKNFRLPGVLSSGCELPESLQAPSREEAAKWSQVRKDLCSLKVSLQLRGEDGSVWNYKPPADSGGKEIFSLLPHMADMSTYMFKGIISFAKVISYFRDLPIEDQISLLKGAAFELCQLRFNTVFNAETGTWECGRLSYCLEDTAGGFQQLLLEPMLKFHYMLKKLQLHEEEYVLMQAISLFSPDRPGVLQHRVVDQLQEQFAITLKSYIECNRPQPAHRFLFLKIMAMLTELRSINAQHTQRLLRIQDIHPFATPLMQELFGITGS
# Procedure, shortened: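 HepG2 cells transiently transfected with GAL4-UAS reporter units and PXR-Gal4 chimera, exposed 24 h. Reporter mRNA quantified by RT-PCR, fluorescent labelling, HpaI digestion and capillary electrophoresis; gain of signal vs DMSO.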
# [5] = biological target: human RAR-related Orphan Receptor beta (RORb), RORB (gene 6096) (UniProt Q92753); experiment: ATG_RORb_TRANS: Attagene TRANS-FACTORIAL HepG2 Assay for human RAR-related Orphan Receptor beta (RORb) (AID 2283010)
# Procedure, shortened: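 HepG2 cells transiently transfected with GAL4-UAS reporter units expressing chimeric NR-Gal4 protein; reporter mRNA measured 24 h after dosing by RT-PCR, 6-FAM labelling and capillary electrophoresis. Gain-of-signal fitted relative to DMSO baseline.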
# [6] = biological target: human RAR-related Orphan Receptor gamma (RORg), RORC (gene 6097) (UniProt P51449); experiment: ATG_RORg_TRANS: Attagene TRANS-FACTORIAL HepG2 Assay for human RAR-related Orphan Receptor gamma (RORg) (AID 2283011)
# Procedure, shortened: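 First, HepG2 liver cells were transfected with GAL4-UAS-driven reporter constructs and the RORg-Gal4 fusion. Next, they were treated with chemical for 24 h. Finally, reporter mRNA was quantified by RT-PCR and capillary electrophoresis, with upward activity fitted against DMSO.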
# [7] = biological target: human Thyroid Receptor alpha (THRa1), THRA (gene 7067) (UniProt P10827); experiment: ATG_THRa1_TRANS: Attagene TRANS-FACTORIAL HepG2 Assay for human Thyroid Receptor alpha (THRa1) (AID 2283014)
# Sequence of human Thyroid Receptor alpha (THRa1), THRA (gene 7067) (P10827 whole entry, looked up, the tested form may be a part): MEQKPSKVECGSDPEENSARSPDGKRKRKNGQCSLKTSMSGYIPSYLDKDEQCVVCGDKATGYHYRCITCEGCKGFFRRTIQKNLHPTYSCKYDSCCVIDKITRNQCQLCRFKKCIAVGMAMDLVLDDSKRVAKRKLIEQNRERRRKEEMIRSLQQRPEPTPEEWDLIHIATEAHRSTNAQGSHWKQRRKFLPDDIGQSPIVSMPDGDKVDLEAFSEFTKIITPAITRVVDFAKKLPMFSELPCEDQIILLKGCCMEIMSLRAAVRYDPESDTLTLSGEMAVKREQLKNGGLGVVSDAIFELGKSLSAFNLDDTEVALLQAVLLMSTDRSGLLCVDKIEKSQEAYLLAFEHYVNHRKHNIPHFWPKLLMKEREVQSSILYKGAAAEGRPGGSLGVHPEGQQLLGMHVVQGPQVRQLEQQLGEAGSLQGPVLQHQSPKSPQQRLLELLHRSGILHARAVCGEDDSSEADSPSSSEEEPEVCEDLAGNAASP
# Procedure, shortened: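 Reporter transcript induction, read by capillary electrophoresis of 6-FAM-labelled RT-PCR products, reflects activity of a transfected THRa1-Gal4 fusion in HepG2 liver cells. Cells were dosed for 24 h; activity was fitted in the positive direction against DMSO.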
# [8] = biological target: Retinoic acid receptor alpha (Homo sapiens) (UniProt P10276); experiment: ATG_RARa_TRANS: Attagene TRANS-FACTORIAL HepG2 Assay for human Retinoic Acid Receptor alpha (RARa) (AID 2283005)
# Sequence of Retinoic acid receptor alpha (Homo sapiens) (P10276 whole entry, looked up, the tested form may be a part): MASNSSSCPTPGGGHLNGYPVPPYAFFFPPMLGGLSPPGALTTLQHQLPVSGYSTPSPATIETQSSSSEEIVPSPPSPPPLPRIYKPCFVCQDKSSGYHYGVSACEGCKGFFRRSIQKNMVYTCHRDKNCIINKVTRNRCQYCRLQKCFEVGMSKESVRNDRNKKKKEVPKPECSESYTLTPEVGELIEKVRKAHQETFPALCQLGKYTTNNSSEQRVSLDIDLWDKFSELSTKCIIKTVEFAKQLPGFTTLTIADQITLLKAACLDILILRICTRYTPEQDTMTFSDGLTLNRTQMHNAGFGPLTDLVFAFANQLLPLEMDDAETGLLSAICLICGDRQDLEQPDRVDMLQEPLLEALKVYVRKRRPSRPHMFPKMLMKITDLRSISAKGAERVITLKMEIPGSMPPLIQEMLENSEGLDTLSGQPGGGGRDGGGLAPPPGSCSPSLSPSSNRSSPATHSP
# Procedure, shortened: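 HepG2 transiently transfected with multiplex GAL4-UAS reporter units including a human RARa–GAL4 chimera; 24 h compound exposure. Reporter mRNA quantified by RT-PCR, 6-FAM labeling and capillary electrophoresis; gain of signal versus DMSO.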
# [9] = biological target: human Retinoic Acid Receptor gamma (RARg), RARG (gene 5916) (UniProt P13631); experiment: ATG_RARg_TRANS: Attagene TRANS-FACTORIAL HepG2 Assay for human Retinoic Acid Receptor gamma (RARg) (AID 2283009)
# Sequence of human Retinoic Acid Receptor gamma (RARg), RARG (gene 5916) (P13631 whole entry, looked up, the tested form may be a part): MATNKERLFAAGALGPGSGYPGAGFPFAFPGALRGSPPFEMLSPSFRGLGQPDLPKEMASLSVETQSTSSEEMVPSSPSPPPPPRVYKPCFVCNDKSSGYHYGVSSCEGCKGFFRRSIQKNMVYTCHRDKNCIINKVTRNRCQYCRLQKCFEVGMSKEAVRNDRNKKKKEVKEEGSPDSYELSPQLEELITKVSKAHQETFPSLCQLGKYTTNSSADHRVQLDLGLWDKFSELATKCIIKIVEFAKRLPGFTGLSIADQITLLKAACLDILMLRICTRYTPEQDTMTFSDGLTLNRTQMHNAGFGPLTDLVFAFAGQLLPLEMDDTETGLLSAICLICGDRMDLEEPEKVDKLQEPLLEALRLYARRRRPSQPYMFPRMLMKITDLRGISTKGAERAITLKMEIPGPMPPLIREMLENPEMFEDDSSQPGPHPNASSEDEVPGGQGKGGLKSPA
# Procedure, shortened: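 HepG2 transiently transfected with GAL4-UAS reporter units and chimeric NR-Gal4 constructs; 24 h compound exposure. Reporter mRNA quantified by RT-PCR, FAM labeling, HpaI digestion and capillary electrophoresis; gain-of-signal versus DMSO.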
# [10] = biological target: human Retinoid X Receptor beta (RXRb), RXRB (gene 6257) (UniProt P28702); experiment: ATG_RXRb_TRANS: Attagene TRANS-FACTORIAL HepG2 Assay for human Retinoid X Receptor beta (RXRb) (AID 2283013)
# Sequence of human Retinoid X Receptor beta (RXRb), RXRB (gene 6257) (P28702 whole entry, looked up, the tested form may be a part): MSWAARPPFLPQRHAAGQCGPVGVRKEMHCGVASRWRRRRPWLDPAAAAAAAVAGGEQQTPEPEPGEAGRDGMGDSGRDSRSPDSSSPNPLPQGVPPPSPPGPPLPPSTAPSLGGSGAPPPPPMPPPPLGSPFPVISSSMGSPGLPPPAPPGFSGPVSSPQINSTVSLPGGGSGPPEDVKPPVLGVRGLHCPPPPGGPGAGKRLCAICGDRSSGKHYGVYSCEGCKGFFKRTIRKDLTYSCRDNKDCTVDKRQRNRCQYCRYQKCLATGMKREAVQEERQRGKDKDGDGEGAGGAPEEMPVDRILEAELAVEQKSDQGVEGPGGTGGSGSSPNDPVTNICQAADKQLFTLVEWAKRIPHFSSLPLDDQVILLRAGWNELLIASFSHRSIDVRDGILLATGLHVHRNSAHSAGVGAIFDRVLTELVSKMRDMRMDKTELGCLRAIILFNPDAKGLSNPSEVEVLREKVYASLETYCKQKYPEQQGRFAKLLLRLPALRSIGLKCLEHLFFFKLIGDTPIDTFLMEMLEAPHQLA
# Procedure, shortened: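 HepG2 cells were transiently transfected with multiplexed GAL4-UAS reporters and a chimeric RXRb-Gal4 construct, then exposed for 24 h. Reporter mRNA was quantified by RT-PCR, FAM labeling, HpaI digestion and capillary electrophoresis; gain of signal was scored against DMSO.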
# [11] = biological target: Retinoic acid receptor RXR-alpha (Homo sapiens) (UniProt P19793); experiment: ATG_RXRa_TRANS: Attagene TRANS-FACTORIAL HepG2 Assay for human Retinoid X Receptor alpha (RXRa) (AID 2283012)
# Sequence of Retinoic acid receptor RXR-alpha (Homo sapiens) (P19793 whole entry, looked up, the tested form may be a part): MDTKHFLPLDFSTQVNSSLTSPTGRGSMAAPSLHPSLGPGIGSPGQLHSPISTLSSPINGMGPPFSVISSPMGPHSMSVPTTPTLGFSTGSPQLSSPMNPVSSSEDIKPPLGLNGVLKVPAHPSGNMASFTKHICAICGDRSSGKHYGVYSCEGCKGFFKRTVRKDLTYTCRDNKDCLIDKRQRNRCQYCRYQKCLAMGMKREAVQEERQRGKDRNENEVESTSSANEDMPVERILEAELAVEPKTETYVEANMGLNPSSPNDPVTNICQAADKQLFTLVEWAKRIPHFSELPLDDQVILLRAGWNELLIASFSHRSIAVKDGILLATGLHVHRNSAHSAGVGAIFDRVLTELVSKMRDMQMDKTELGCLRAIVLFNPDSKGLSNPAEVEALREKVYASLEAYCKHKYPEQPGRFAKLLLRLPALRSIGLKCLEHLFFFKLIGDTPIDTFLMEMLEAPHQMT
# Procedure, shortened: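 HepG2 cells transiently transfected with GAL4-UAS reporter units and chimeric RXRa-Gal4 protein, treated 24 h. Reporter mRNA measured by RT-PCR, fluorescent labelling, HpaI digestion and capillary electrophoresis. Induction fitted against DMSO.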
# [12] = read-out: Intercellular Adhesion Molecule 1 (ICAM1), ICAM1 (gene 3383); experiment: BSK_3C_ICAM1: BioMAP Diversity Plus: 3C Assay for Intercellular Adhesion Molecule 1 (ICAM1) Biomarker Activity (AID 2283003; active = hit-call score of the fitted dose curve at least 0.9, where 1 is the maximum; inactive = score below 0.9); details: primary human endothelial cells (HUVEC); actives raise or lower the signal
# Procedure, shortened: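 HUVEC primary cells stimulated under 3C conditions; ICAM1 measured by ELISA 24 h after compound dosing. Curves fitted bidirectionally against the DMSO baseline. Overt cytotoxicity checked by SRB staining of parallel cultures.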
# [13] = read-out: E-selectin (Homo sapiens) (UniProt P16581); experiment: BSK_3C_Eselectin: BioMAP Diversity Plus: 3C Assay for Eselectin Biomarker Activity (AID 2283015; active = hit-call score of the fitted dose curve at least 0.9, where 1 is the maximum; inactive = score below 0.9;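 for outcome: cell surface E-selectin protein quantified by ELISA 24 h after dosing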); details: primary human endothelial cells (HUVEC); actives raise or lower the signal
# Procedure, shortened: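 ELISA read-out of E-selectin on endothelial monolayers after 24 h chemical treatment. Human umbilical vein primary cells served as the system, with DMSO defining baseline activity for bidirectional fitting.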
# [14] = read-out: Interleukin-1 alpha (IL1a), IL1A (gene 3552); experiment: BSK_BE3C_IL1a: BioMAP Diversity Plus: BE3C Assay for Interleukin-1 alpha (IL1a) Biomarker Activity (AID 2283016; active = hit-call score of the fitted dose curve at least 0.9, where 1 is the maximum; inactive = score below 0.9); details: primary human bronchial epithelial cells; actives raise or lower the signal
# Procedure, shortened: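 Human primary bronchial epithelial cells, 24 h chemical exposure; IL-1a quantified by ELISA, fitted bidirectionally against DMSO. Cytotoxicity assessed in parallel by SRB total-protein staining at the time of measurement.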
# [15] = read-out: Monocyte Chemoattractant Protein-1 (MCP1), CCL2 (gene 6347); experiment: BSK_3C_MCP1: BioMAP Diversity Plus: 3C Assay for Monocyte Chemoattractant Protein-1 (MCP1) Biomarker Activity (AID 2283017; active = hit-call score of the fitted dose curve at least 0.9, where 1 is the maximum; inactive = score below 0.9); details: primary human endothelial cells (HUVEC); actives raise or lower the signal
# Procedure, shortened: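 ELISA read-out of MCP-1 from human umbilical vein endothelial cell cultures harvested 24 h post-dosing. Gain or loss of signal was fitted relative to DMSO.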
# [16] = read-out: Monocyte Chemoattractant Protein-1 (MCP1), CCL2 (gene 6347); experiment: BSK_4H_MCP1: BioMAP Diversity Plus: 4H Assay for Monocyte Chemoattractant Protein-1 (MCP1) Biomarker Activity (AID 2283018; active = hit-call score of the fitted dose curve at least 0.9, where 1 is the maximum; inactive = score below 0.9); details: primary human endothelial cells (HUVEC); actives raise or lower the signal
# Procedure, shortened: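 Human umbilical vein endothelial cells (4H system) exposed to chemicals for 24 h in 96-well format. MCP-1 measured by ELISA; bidirectional fitting against DMSO, with SRB total-protein staining in parallel cultures for cytotoxicity.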
# [17] = read-out: Human Leukocyte Antigen - DR isotype (HLADR), HLA-DRA (gene 3122); experiment: BSK_3C_HLADR: BioMAP Diversity Plus: 3C Assay for Human Leukocyte Antigen - DR isotype (HLADR) Biomarker Activity (AID 2283019; active = hit-call score of the fitted dose curve at least 0.9, where 1 is the maximum; inactive = score below 0.9;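 for outcome: ELISA of cell-surface HLA-DR on HUVEC 24 h after dosing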); details: primary human endothelial cells (HUVEC); actives raise or lower the signal
# Procedure, shortened: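 ELISA readout of surface HLA-DR on human umbilical vein endothelium, taken 24 h after chemical treatment. Gain- and loss-of-signal were both fitted relative to DMSO.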
# [18] = read-out: Interleukin-8 (IL8), CXCL8 (gene 3576); experiment: BSK_3C_IL8: BioMAP Diversity Plus: 3C Assay for Interleukin-8 (IL8) Biomarker Activity (AID 2283020; active = hit-call score of the fitted dose curve at least 0.9, where 1 is the maximum; inactive = score below 0.9); details: primary human endothelial cells (HUVEC); actives raise or lower the signal
# Procedure, shortened: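 Primary human umbilical vein endothelial cells were dosed for 24 h. IL-8 was quantified by ELISA and fitted bidirectionally against DMSO. Cytotoxicity was assessed in parallel cultures by SRB staining at 560 nm.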
# [19] = biological target: human Retinoic Acid Receptor beta (RARb), RARB (gene 5915) (UniProt P10826); experiment: ATG_RARb_TRANS: Attagene TRANS-FACTORIAL HepG2 Assay for human Retinoic Acid Receptor beta (AID 2283004)
# Sequence of human Retinoic Acid Receptor beta (RARb), RARB (gene 5915) (P10826 whole entry, looked up): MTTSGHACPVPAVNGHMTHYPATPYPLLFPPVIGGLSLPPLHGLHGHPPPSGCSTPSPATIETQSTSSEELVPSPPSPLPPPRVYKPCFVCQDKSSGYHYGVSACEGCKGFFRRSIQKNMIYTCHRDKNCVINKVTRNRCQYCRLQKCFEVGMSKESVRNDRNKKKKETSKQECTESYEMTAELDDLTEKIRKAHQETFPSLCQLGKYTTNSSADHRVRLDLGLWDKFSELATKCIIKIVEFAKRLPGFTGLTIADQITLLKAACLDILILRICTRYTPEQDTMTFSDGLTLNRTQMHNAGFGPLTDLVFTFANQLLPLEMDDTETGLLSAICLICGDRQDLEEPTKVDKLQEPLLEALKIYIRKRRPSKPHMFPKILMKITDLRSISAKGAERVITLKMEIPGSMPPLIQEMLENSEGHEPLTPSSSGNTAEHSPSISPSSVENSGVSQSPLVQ
# Procedure, shortened: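 Transient transfection of HepG2 with multiple reporter units → chemical dosing, 24 h → total RNA isolation → RT with oligo(dT) → reporter-specific PCR, 6-FAM primer extension, HpaI digest → capillary electrophoresis. Positive direction vs DMSO control.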
compound,measurement,setting,value
O=c1c(O)c(-c2ccc(O)cc2)oc2cc(O)cc(O)c12,outcome,[1],inactive
same,outcome,[2],inactive
same,AC50,[3],9.39 µM (active)
same,outcome,[4],inactive
same,outcome,[5],inactive
same,outcome,[6],inactive
same,outcome,[7],inactive
CCCCCCCCC=CCCCCCCCC1=NCCN1CCO,outcome,[1],inactive
same,outcome,[2],inactive
same,outcome,[8],inactive
same,outcome,[3],inactive
same,outcome,[9],inactive
same,outcome,[5],inactive
same,outcome,[10],inactive
same,outcome,[7],inactive
COC(=O)Nc1ccc(Cl)c(Cl)c1,outcome,[1],inactive
same,outcome,[2],inactive
same,AC50,[3],27.4 µM (active)
same,outcome,[4],inactive
same,outcome,[11],inactive
same,AC50,[10],45.1 µM (active)
same,outcome,[7],inactive
CN(C)C(=O)Nc1ccc(Oc2ccc(Cl)cc2)cc1,outcome,[1],inactive
same,outcome,[12],inactive
same,AC50,[3],17.4 µM (active)
same,AC50,[4],26.6 µM (active)
same,outcome,[11],inactive
same,outcome,[7],inactive
same,AC50,[13],20 µM (active)
same,AC50,[14],3.97 µM (active)
same,AC50,[15],3.97 µM (active)
same,AC50,[16],12.1 µM (active)
same,outcome,[17],inactive
same,outcome,[18],inactive
CC1(C)COCN1,outcome,[1],inactive
same,outcome,[19],inactive
same,outcome,[8],inactive
same,outcome,[4],inactive
O=C1CCCC=CCCCCCCCCCC1,outcome,[1],inactive
same,outcome,[2],inactive
same,AC50,[3],66.8 µM (active)
same,AC50,[11],24.4 µM (active)
same,AC50,[10],12.1 µM (active)
CC(C)c1ccccc1O,outcome,[1],inactive
same,outcome,[2],inactive
same,outcome,[9],inactive
same,outcome,[7],inactive
CC=Cc1ccc(OCC)c(O)c1,outcome,[1],inactive
same,outcome,[12],inactive
same,AC50,[3],31.8 µM (active)
same,AC50,[4],53.6 µM (active)
same,outcome,[7],inactive
same,outcome,[13],inactive
same,outcome,[14],inactive
same,outcome,[15],inactive
same,outcome,[16],inactive
same,outcome,[17],inactive
same,outcome,[18],inactive
CCCCCC(=O)CC,outcome,[1],inactive
same,outcome,[2],inactive
same,outcome,[3],inactive
same,outcome,[11],inactive
same,outcome,[7],inactive
O=C1c2ccccc2C(=O)c2c(O)ccc(O)c21,outcome,[1],inactive
same,outcome,[12],inactive
same,outcome,[19],inactive
same,outcome,[8],inactive
same,AC50,[3],8.37 µM (active)
same,AC50,[4],8.69 µM (active)
same,outcome,[9],inactive
same,outcome,[11],inactive
same,outcome,[10],inactive
same,outcome,[7],inactive
same,outcome,[13],inactive
same,outcome,[14],inactive
same,outcome,[15],inactive
same,outcome,[16],inactive
same,AC50,[17],8.08 µM (active)
same,AC50,[18],2.12 µM (active)
OCC(O)c1ccccc1 (stereo not given),outcome,[1],inactive
same,outcome,[2],inactive
same,outcome,[4],inactive
same,outcome,[5],inactive
same,outcome,[11],inactive
same,outcome,[7],inactive
Nc1c(Cl)cc(Cl)cc1[N+](=O)[O-],outcome,[1],inactive
same,outcome,[2],inactive
same,AC50,[4],16.5 µM (active)
same,outcome,[9],inactive
same,outcome,[11],inactive
same,outcome,[10],inactive
same,outcome,[7],inactive
C=C(C)CNCC,outcome,[1],inactive
same,outcome,[2],inactive
same,AC50,[4],54.6 µM (active)
same,outcome,[9],inactive
same,outcome,[7],inactive
CC(=O)Nc1ccc(C(=O)CCl)cc1,AC50,[1],2.66 µM (active)
same,AC50,[12],8.45 µM (active)
same,outcome,[19],inactive
same,AC50,[3],2.31 µM (active)
same,outcome,[4],inactive
same,outcome,[10],inactive
same,outcome,[7],inactive
same,AC50,[13],7.26 µM (active)
same,AC50,[14],14.9 µM (active)
same,AC50,[15],11.2 µM (active)
same,AC50,[16],9.64 µM (active)
same,AC50,[17],5.06 µM (active)
same,AC50,[18],20 µM (active)
